Fam108B inh = Fam108B inhibition, counter-screen for RBBP9 inhibitors | recombinant Fam108B, FP-Rh probe fluorescence polarization | inhibition, % at 9.51 µM | actives 0.33% (n = 300,000);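 active = inhibition above the screen mean inhibition plus 3 SD, computed separately per campaign, cut at about 18% in these data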;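 also: inhibitors lower polarization as less probe binds the enzyme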
LYPLA1 counter = LYPLA1 (human) inhibition in PME1 counter-screen | O75608 | recombinant LYPLA1, FP-Rh probe fluorescence polarization | inhibition, % at 5.9 µM | actives 0.16% (n = 320,000);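 active = inhibition above the mean of all tested compounds plus 3 SD, set per campaign, cut at about 14% in these data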;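 also: inhibitors block serine hydrolase probe labeling of LYPLA1 so polarization falls; 0% = enzyme with DMSO and 100% = wells lacking LYPLA1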
Target sequence (O75608 whole entry, looked up): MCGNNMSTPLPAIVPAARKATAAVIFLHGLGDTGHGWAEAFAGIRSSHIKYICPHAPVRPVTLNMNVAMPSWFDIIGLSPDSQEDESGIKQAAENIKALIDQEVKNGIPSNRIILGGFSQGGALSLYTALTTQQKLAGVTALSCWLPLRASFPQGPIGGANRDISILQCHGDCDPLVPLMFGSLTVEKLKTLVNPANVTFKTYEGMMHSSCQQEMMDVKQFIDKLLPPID
GSTO1 counter = counter-screen for RBBP9 inhibitors: inhibitors of human GSTO1; P78417; recombinant GSTO1, activity-based probe fluorescence polarization; inhibition, % at 5.96 µM; actives 1.1% (n = 300,000); AID 1974;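 active = inhibition above the campaign mean inhibition plus 3 SD, cut at about 35% in these data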;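 also: 0% = GSTO1-1 with DMSO and 100% = wells lacking GSTO1-1 enzyme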
PME-1 primary = PME-1 (human) inhibition. Q9Y570. recombinant PME-1, FP-Rh probe fluorescence polarization. inhibition, % at 5.9 µM. actives 0.53% (n = 320,000). AID 2130;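 active = inhibition above the campaign mean of all compounds plus 3 SD, cut at about 26% in these data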;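 also: competitive labeling of PME-1 active site by serine hydrolase directed probe; 0% = PME-1 with DMSO and 100% = wells lacking PME-1 enzyme; inhibitors block probe labeling so polarization falls and inhibition rises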
LYPLA2 inh = counter-screen for PME1 inhibitors: inhibitors of human LYPLA2. O95372. recombinant LYPLA2, FP-Rh probe fluorescence polarization. inhibition, % at 5.9 µM. actives 0.38% (n = 320,000);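 active = inhibition above the screen-wide mean plus 3 SD, limit set per campaign, cut at about 26% in these data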;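 also: 0% = LYPLA2 with DMSO and 100% = wells lacking LYPLA2 enzyme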
Target sequence (O95372 whole entry, looked up): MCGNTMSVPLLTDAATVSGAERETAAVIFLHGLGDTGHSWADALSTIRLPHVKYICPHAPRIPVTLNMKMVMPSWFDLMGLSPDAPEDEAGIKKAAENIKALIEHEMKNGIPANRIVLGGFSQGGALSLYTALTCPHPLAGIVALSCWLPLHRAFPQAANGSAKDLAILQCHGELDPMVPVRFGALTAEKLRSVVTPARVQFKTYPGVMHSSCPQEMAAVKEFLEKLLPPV
PAD4 FP inh = PAD4 (human) enzyme inhibition. Q9UM07. recombinant PAD4, RCA probe fluorescence polarization. inhibition, % at 6.36 µM. actives 0.41% (n = 330,000). AID 485272;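 active = percent inhibition above a cutoff equal to the mean of all tested compounds plus 3 SD, cut at about 15% in these data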;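 also: 0% = PAD4 with RCA probe and DMSO and 100% = probe without PAD4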
PAD4 confirm = confirmation of human PAD4 inhibitors | inhibition, % at 6.36 µM | shares compounds with PAD4 FP inh | AID 488796 | recombinant PAD4, RCA probe fluorescence polarization | actives 28% (n = 1,200);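 active = mean inhibition across replicates above the hit cutoff set by the earlier primary screen, cut at about 15% in these data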;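 also: inhibitors block active-site labeling by the probe so polarization falls; 0% = PAD4 with probe and DMSO and 100% = probe without PAD4 enzyme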
Starred values were filed as active, the others as inactive; · = no result shown. Shown are actives, neighbours in structure and some others; about 1.8% of the full set was active somewhere.

SMILES | Fam108B inh | LYPLA1 counter | GSTO1 counter | PME-1 primary | LYPLA2 inh | PAD4 FP inh | PAD4 confirm
Cc1ccc(NC(=S)N(CCCN(C)C)Cc2cc3cc4c(cc3[nH]c2=O)OCO4)c(C)c1 | -2 | 7 | 3 | 5 | 0 | 5 | ·
COC(=O)c1ccc(NC(=S)N2CCN(Cc3ccccc3OC)CC2)cc1 | 2 | -2 | -2 | -2 | 4 | -4 | ·
Cc1ccc(S(=O)(=O)N2CCCC2=O)c(C)c1N(C)S(C)(=O)=O | 1 | 3 | 5 | -2 | 2 | 16* | 4
NC(=S)NNc1cccc2cccnc12 | 7 | 2 | 62* | 11 | 1 | 29* | 5
O=C(Nc1ccccc1)Nc1ccc2snnc2c1 | -2 | -19 | -32 | -22 | -9 | -1 | ·
Cc1ccccc1OCC(=O)NC(=S)Nc1ccccc1N1CCN(S(C)(=O)=O)CC1 | -9 | -2 | 1 | 3 | -14 | -1 | ·
CCN(CC(=O)Nc1cccc(S(=O)(=O)N(C)c2ccccc2)c1)Cc1ccccc1 | · | -4 | · | 1 | -3 | -10 | ·
COC(=O)CN1C(=O)N/C(=C/c2ccc(C)o2)C1=O | 12 | 5 | 13 | 9 | 7 | 16* | 2
CCc1nnc(N/N=C/c2c(Cl)cccc2Cl)n1N | 6 | 1 | 16 | 2 | 1 | 21* | 2
Cn1c(=O)c2c(ncn2CC(=O)Nc2nc(-c3ccccc3Cl)cs2)n(C)c1=O | 1 | -1 | -2 | 10 | 13 | 90* | 2
FC(F)Oc1ccc(-c2csc(NNC3=NCCCCC3)n2)cc1 | 4 | 0 | 15 | 3 | -2 | 19* | 4
C/C(=N\NS(=O)(=O)c1ccc(C)c([N+](=O)[O-])c1)c1cc2ccccc2o1 | 2 | 1 | 2 | -4 | 4 | 3 | ·
C#CCOCCOCCOCCNc1nc(N2CCN(C(=O)[C@H]([C@@H](C)CC)n3cc([C@@H](N)Cc4ccc(O)cc4)nn3)CC2)nc(N2CCN(C(=O)[C@H](Cc3cc4ccccc4[nH]3)n3cc([C@@H](N)C(C)CC)nn3)CC2)n1 (some centres not stated) | -4 | 0 | 1 | 2 | 5 | -3 | ·
O=[N+]([O-])c1cc(S(=O)(=O)N2CCCC2)ccc1SCCO | 0 | 2 | -6 | 3 | 4 | 2 | ·
COC(=O)c1cccc(-n2sc3ccccc3c2=O)c1 | · | 1 | · | -2 | 6 | 55* | 47*
COc1ccc(C2=CC3=C(Br)C(=O)C(C)(OC(=O)c4ccc(Cl)nc4)C(=O)C3=CO2)cc1 (configuration not stated) | 6 | -1 | 21 | 0 | 0 | -6 | ·
CN(C)S(=O)(=O)N1CCN(CC(O)COc2ccc(-c3ccccc3)cc2)CC1 (configuration not stated) | 2 | 1 | 3 | -1 | 11 | -4 | ·
Cc1ccc2c(c1)N(C(=O)c1ccco1)C(C)(C)c1ssc(=S)c1-2 | 3 | 3 | -6 | 12 | 10 | 16* | 24*
C1CCc2nc3c(nc2C1)CCCC3 | 2 | 3 | 10 | 7 | 12 | 3 | ·
CN(C)c1ccc(/C=N/NC(=O)Cn2nnc3ccccc32)cc1 | 5 | 1 | 1 | 1 | 5 | 15* | -1
COc1cc(-c2nc(C(=O)NCC3CCCO3)cc3c2[nH]c2ccccc23)cc(OC)c1OC (configuration not stated) | -6 | -15 | -8 | -5 | -14 | 33* | 38*
Oc1ccccc1CNc1cccc2cccnc12 | 8 | -1 | 33 | 3 | 12 | 35* | -4
O=C(Nc1nc(=O)c2ccccc2s1)c1ccccc1 | 3 | -1 | -7 | -9 | -2 | 24* | 2
Cc1ccccc1N(Cc1cc(=O)[nH]c2ccccc12)C(=O)C(C)C | 2 | 2 | 2 | -8 | 0 | 6 | ·
O=C1CC(Sc2cccs2)C(=O)N1c1ccccc1 (configuration not stated) | -2 | -4 | -11 | -2 | 0 | 24* | 6
SMILES | Fam108B inh | LYPLA1 counter | GSTO1 counter | PME-1 primary | LYPLA2 inh | PAD4 FP inh | PAD4 confirm
COc1ccc(/C=C/C(=O)N(C)C2CCS(=O)(=O)C2)cc1OC (configuration not stated) | -2 | -4 | -3 | -6 | 4 | 15* | -5
CC(C)OC(=O)/C(C#N)=C/c1c[nH]c2ccccc12 | 2 | -5 | -8 | -2 | 1 | -7 | ·
COc1ccc(/C=C/C(=O)OCC(=O)Nc2ccc(Cl)c(S(=O)(=O)N(C)C)c2)cc1OC | -12 | -19 | -6 | -13 | -19 | -1 | ·
CCOC(=O)C1=C(C)N(c2ccccc2)C(=O)/C1=C\c1ccco1 | 3 | -1 | 9 | 4 | 5 | -3 | ·
CC(C)OCCCNC(=S)NNC(=O)C(c1ccccc1)c1ccccc1 | 0 | 2 | -12 | -3 | 0 | -2 | ·
COc1cccc(C2C3=C(N=c4s/c(=C\c5ccccc5O)c(=O)n42)c2ccccc2CC3)c1OC (configuration not stated) | 2 | -5 | 6 | -1 | -5 | -5 | ·
CC(=O)NN1C(=O)c2ccc3c4c(ccc(c24)C1=O)C(=O)N(NC(C)=O)C3=O | 2 | 3 | 37* | -2 | 5 | 136* | 143*
COc1ccc(NC(=O)NC(C(F)(F)F)C(F)(F)F)cc1 | 7 | -3 | 4 | -1 | -3 | 15* | 3
O=C(NCc1cccc(OC(F)(F)F)c1)c1cccc2c1C(=O)c1ccc(-c3ccc(F)cc3OCc3ccccc3)cc1S2(=O)=O | · | · | · | · | · | 4 | ·
Cc1ccc(NC(=O)CSc2nc(=O)n(Cc3ccncc3)c3c2CCC3)c(C)c1 | -5 | 3 | -1 | 1 | 6 | -4 | ·
CC(C)(C)c1ccc(S(=O)(=O)Nc2ccccn2)cc1 | 0 | -1 | 6 | -3 | -1 | -3 | ·
COc1cc(CN(C)Cc2cccc3ccccc23)cc([N+](=O)[O-])c1O | 3 | 3 | 1 | -4 | 5 | 3 | ·
CCCC(=O)N(c1ccc2oc(=O)sc2c1)S(=O)(=O)c1ccccc1 | 2 | -1 | 4 | 0 | 7 | 22* | 6
O=C(COC(=O)c1ccc([N+](=O)[O-])s1)c1ccc[nH]1 | · | · | · | · | · | 25* | 2
O=C(CS)Nc1ccc2ccccc2c1 | 3 | -2 | 2 | -1 | -7 | 28* | 9
CCOC(=O)C1=CN(Cc2ccco2)S(=O)(=O)NC1c1cccc(OC)c1 (configuration not stated) | · | · | · | · | · | 2 | ·
CCC(=O)N(Cc1cc(=O)[nH]c2ccccc12)c1ccccc1 | 3 | -1 | -5 | 2 | -2 | 21* | 22*
Cc1ccc(-n2nc(C)c3c2OC(N)=C(C#N)C3c2ccc(F)cc2)cc1 (configuration not stated) | 6 | 3 | 42* | 5 | 3 | 43* | -1
CCS(=O)(=O)C1=NN2C(=N)/C(=C\c3ccc(OC(=O)c4ccco4)c(OC)c3)C(=O)N=C2S1 | -5 | -5 | -6 | -5 | 0 | -6 | ·

Screens: PubChem, The Scripps Research Institute Molecular Screening Center
